NOMO-1 viab – STK33 inhibitor candidate reducing NOMO-1 cell viability; NOMO-1 AML viability, CellTiter-Glo luminescence, 72 h; inhibition, % (test concentration not listed); 7.5% of 37,000 active; AID 2330; in the data active means inhibition above about 80%; inconclusive means no clear call, values can overlap the other calls
PD-1 reverse act – reversal of PD-1 mediated T-cell inhibition; primary human CD4 T cells, PD-L1 beads, CellTiter-Glo 96 h; activation, % (test concentration not listed); 29,000 tested, under 10 active; AID 2316; call rule not given here;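 further: 0% = median vehicle wells and 100% = positive control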
STK33 inh – inhibitors of human STK33 kinase. 0.44% of 27,000 active. ADP-Glo luminescence, MBP substrate. inhibition, % at 12.5 µM. Q9BYT3. AID 2322; in the data active means inhibition above about 20%; inconclusive means no clear call, values can overlap the other calls
Target sequence (Q9BYT3 whole entry, looked up): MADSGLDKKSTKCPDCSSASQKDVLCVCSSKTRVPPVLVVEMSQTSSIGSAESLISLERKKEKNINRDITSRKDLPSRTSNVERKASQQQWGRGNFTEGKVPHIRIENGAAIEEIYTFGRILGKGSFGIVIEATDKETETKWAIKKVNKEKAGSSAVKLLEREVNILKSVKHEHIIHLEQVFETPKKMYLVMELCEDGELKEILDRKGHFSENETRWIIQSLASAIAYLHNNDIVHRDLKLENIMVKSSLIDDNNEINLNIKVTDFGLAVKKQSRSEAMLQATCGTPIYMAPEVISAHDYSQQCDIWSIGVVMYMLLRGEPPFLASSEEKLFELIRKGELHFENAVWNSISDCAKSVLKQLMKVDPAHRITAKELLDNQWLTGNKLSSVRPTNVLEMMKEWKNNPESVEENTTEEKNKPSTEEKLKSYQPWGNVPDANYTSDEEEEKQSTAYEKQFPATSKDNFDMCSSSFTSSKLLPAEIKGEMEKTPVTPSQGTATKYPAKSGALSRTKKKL
An asterisk follows results filed as active; ? = inconclusive; / = not tested or not shown. The sample as a whole holds a higher share of hits than the screen did.

SMILES	NOMO-1 viab	PD-1 reverse act	STK33 inh
CCn1c(SCC(=O)Nc2ccc(F)c(Cl)c2)nnc1-c1ccc(C(C)(C)C)cc1	53	0	2
O=C(CC(c1ccccc1)c1ccccc1)NC1CCCC1	20	-1	/
C[C@H]1CN([C@@H](C)CO)C(=O)Cc2cc(NS(=O)(=O)c3cccs3)ccc2O[C@@H]1CN(C)C(=O)Nc1ccc(F)cc1	16	/	0
C[C@@H]1CN([C@@H](C)CO)C(=O)c2cccc(NC(=O)CCCCCC(=O)Nc3ccccc3N)c2O[C@H]1CN(C)Cc1ccccc1	122*	-2	/
C=C[C@H]1[C@H](OC2OC(CO)C(O)C(O)C2O)OC=C(C(=O)OC)[C@H]1CCOC(=O)c1cc(O)c(O)c(O)c1 (stereo not given in full)	13	0	-2
CC/C=C/c1ccc(C)cc1/C=C/CCCC(=O)O	10	3	-6
CC1(C)Cc2c(sc3c2c(=O)n(Cc2ccccc2)c2nnc(SCC(=O)c4ccc(Cl)cc4)n32)CO1	3	3	0
COc1ccc(O)c(C(c2c[nH]c3ccccc23)c2c[nH]c3ccccc23)c1	44	-1	-1
COc1ccc(CN(C)C[C@H]2Oc3ccc(NC(=O)Nc4ccc(OC)cc4)cc3C(=O)N([C@@H](C)CO)C[C@@H]2C)cc1	13	/	/
CC(C)NC(=O)N(C)C[C@@H]1Oc2ccc(NS(C)(=O)=O)cc2C(=O)N([C@H](C)CO)C[C@@H]1C	-3	/	/
COc1cc(C)c2c(c1C=O)Oc1c(c(C)c(O)c3c1C(O)OC3=O)OC2=O (stereo not given)	0	/	15
C[C@@H]1CN([C@@H](C)CO)C(=O)c2cc(N(C)C)ccc2O[C@@H]1CN(C)Cc1ccc(C(=O)Nc2ccccc2N)cc1	110*	-3	/
COc1ccc([N+](=O)[O-])cc1NC(=O)C(C)N(c1ccccc1)S(C)(=O)=O (stereo not given)	3	1	3
C[C@@H]1CN([C@H](C)CO)C(=O)c2cccc(NC(=O)Nc3ccc4c(c3)OCO4)c2O[C@H]1CN(C)Cc1ccc(-c2ccccc2)cc1	91*	-3	/
COc1ccccc1NC(=O)CN(c1ccc(F)cc1)S(C)(=O)=O	10	0	0
C[n+]1cc(-c2ccc3ccccc3n2)cc2ccccc21	?	1	/
Cn1c(SCC(=O)Nc2c(Cl)cc(Cl)cc2Cl)nnc1-c1ccc(Cl)cc1	2	0	3
C[C@H]1CN([C@@H](C)CO)C(=O)c2cc(NS(=O)(=O)c3ccc(Cl)cc3)ccc2O[C@@H]1CN(C)Cc1ccc(Cl)c(Cl)c1	100*	-4	5
C[C@@H]1CN([C@@H](C)CO)C(=O)c2cc(NS(=O)(=O)c3ccccc3)ccc2O[C@@H]1CN(C)Cc1ccc(Oc2ccccc2)cc1	118*	-3	/
COC(=O)c1cc(OC)c(OC)cc1NC(=O)COc1ccc(C)cc1Br	7	-4	1
CCOC(=O)c1ccc(NC(=O)CSc2nc3ccccc3c(=O)[nH]2)cc1	/	/	2
C[C@H]1CN([C@@H](C)CO)C(=O)c2cc(NC(=O)Nc3ccccc3)ccc2O[C@H]1CN(C)Cc1ccc(C(F)(F)F)cc1	14	1	-1
Cc1ccc(S(=O)(=O)N(C)C[C@@H]2Oc3c(NC(=O)Nc4ccc(F)cc4)cccc3C(=O)N([C@H](C)CO)C[C@@H]2C)cc1	82*	/	/
COc1ccc(NC(=O)N(C)C[C@H]2Oc3ccc(NC(=O)Nc4ccc(F)cc4)cc3C(=O)N([C@@H](C)CO)C[C@H]2C)cc1	9	/	/
C[C@H]1CN([C@@H](C)CO)C(=O)c2cc(NS(=O)(=O)c3ccc(Cl)cc3)ccc2O[C@H]1CN(C)Cc1ccc(-c2ccccc2)cc1	62	1	1
SMILES	NOMO-1 viab	PD-1 reverse act	STK33 inh
Cc1noc(C)c1NC(=O)Nc1ccc2c(c1)C(=O)N([C@H](C)CO)C[C@H](C)[C@H](CN(C)C(=O)CCCN(C)C)OCCCC[C@@H](C)O2	26	2	3
CSc1nnc(-c2cc(OCC(F)(F)F)nc(OCC(F)(F)F)c2)n1Cc1ccco1	38	-14	3
O=C1C2=C(NC(=S)NC2c2ccccc2)c2ccccc21 (stereo not given)	114*	-11	2
C[C@H]1CN([C@@H](C)CO)C(=O)c2cc(NC(=O)Nc3ccc(C(F)(F)F)cc3)ccc2O[C@@H]1CN(C)Cc1ccc2c(c1)OCO2	101*	-5	2
COC(=O)CCN(C(=O)c1ccc(OC(C)=O)cc1)c1ccccn1	104*	/	1
C[C@@H]1CN([C@@H](C)CO)C(=O)c2cccc(NC(=O)Nc3ccc(C(F)(F)F)cc3)c2O[C@@H]1CN(C)C(=O)Nc1ccc(C(F)(F)F)cc1	115*	-4	/
C[C@@H]1CCCCO[C@H](CN(C)CC2CCCCC2)[C@@H](C)CN([C@H](C)CO)C(=O)c2cc(NS(=O)(=O)c3ccccc3)ccc2O1	21	-5	0
Fc1ccc(Nc2nc3ccccc3nc2Nc2ccc(F)cc2)cc1	135*	-7	/
Cc1ccc(-c2noc(CSc3nc(C)cc(C)n3)n2)cc1	15	2	1
O=C(Nc1ccccc1)Nc1ccccc1	36	-2	0
C[C@H]1CN([C@@H](C)CO)C(=O)c2cccc(N(C)C)c2O[C@H]1CN(C)Cc1ccc(C(=O)Nc2ccccc2N)cc1	126*	-1	/
CCCc1cc(=O)[nH]c(SCC(=O)Nc2ccc(C)cc2C)n1	0	/	0
C[C@H]1CN([C@@H](C)CO)C(=O)c2cc(NC(=O)Nc3ccc(C(F)(F)F)cc3)ccc2O[C@@H]1CN(C)Cc1ccc(Oc2ccccc2)cc1	48	1	-4
Cc1ccccc1CN1C(=O)C(O)(CC(=O)c2ccncc2)c2cc(Cl)ccc21 (stereo not given)	129*	-7	-6
COc1ccc(S(=O)(=O)Nc2cccc3c2O[C@H](CN(C)Cc2ccc(C(=O)Nc4ccccc4N)cc2)[C@H](C)CN([C@@H](C)CO)C3=O)cc1	127*	-2	/
CCOC(=O)c1cnc2ccc(OCC)cc2c1NC(C)CC (stereo not given)	117*	-21	3
C[C@H](CO)N1C[C@H](C)[C@H](CN(C)Cc2ccc(C(F)(F)F)cc2)Oc2ccc(NC(=O)Nc3ccc(F)cc3)cc2C1=O	33	-5	0
Cc1noc(C)c1NC(=O)Nc1cccc2c1O[C@@H](CN(C)Cc1ccc(C(F)(F)F)cc1)[C@H](C)CN([C@H](C)CO)C2=O	5	2	/
C[C@@H]1CN([C@H](C)CO)C(=O)Cc2cc(NS(=O)(=O)c3ccc(F)cc3)ccc2O[C@H]1CN(C)Cc1ccc(C(F)(F)F)cc1	127*	-3	5

Screens deposited in PubChem BioAssay by Broad Institute.
